Screens (PubChem BioAssay)
mcGAS RapidFire = inhibitors of Mus musculus cyclic GMP-AMP synthase, initial high-throughput assay, cell-free, RapidFire MS | recombinant mouse cGAS, cGAMP by RapidFire MS | Q8C6L5 | AID 1259397, 2018 | hit rate 0.18% among 130,000 | inhibition, % at 12.5 µM;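 active = inhibition of cGAS enzyme activity at or above 60%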;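 also: enzyme stimulated by 45 bp dsDNA with ATP and GTP substrates; cGAMP share of summed cGAMP plus half ATP and half GTP signals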
Target sequence (Q8C6L5 whole entry, looked up): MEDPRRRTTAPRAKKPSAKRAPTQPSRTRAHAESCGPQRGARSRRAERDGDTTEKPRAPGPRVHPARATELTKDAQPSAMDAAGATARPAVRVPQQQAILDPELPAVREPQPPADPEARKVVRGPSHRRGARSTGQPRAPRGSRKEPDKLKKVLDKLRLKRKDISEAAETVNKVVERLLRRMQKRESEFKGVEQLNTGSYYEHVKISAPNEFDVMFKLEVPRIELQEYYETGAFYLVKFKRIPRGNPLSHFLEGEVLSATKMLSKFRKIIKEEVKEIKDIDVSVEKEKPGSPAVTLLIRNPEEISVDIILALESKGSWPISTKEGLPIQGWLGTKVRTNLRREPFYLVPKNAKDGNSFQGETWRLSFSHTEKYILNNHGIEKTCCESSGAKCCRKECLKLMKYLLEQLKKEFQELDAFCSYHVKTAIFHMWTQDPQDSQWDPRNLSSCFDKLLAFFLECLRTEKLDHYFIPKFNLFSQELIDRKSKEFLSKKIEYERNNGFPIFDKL
Numbers without * were called inactive; ! = not active in a repeat. The sample as a whole holds a higher share of hits than the screen did.

SMILES	mcGAS RapidFire
O=C(O)c1c(NC(=O)C2CCCCC2)sc2c1CCC2	20
CCCN1CC(=Cc2ccsc2)C(=O)C(=Cc2ccsc2)C1	-93
OC[C@H]1O[C@@H](Oc2ccc(O)cc2)[C@H](O)[C@@H](O)[C@@H]1O	-10
OC(C#Cc1ccccc1)c1ncc(-c2ccccc2)[nH]1 (centres undefined)	35
O=C(NN=Cc1ccccc1O)c1cc(Br)ccc1O	-6
CON(C)c1nc(-c2cccnc2)nc2sc3c(c12)CCCC3	-3
COC(=O)C1CCN(Cc2nnc(C(=O)NCc3ccc(C)cc3)s2)CC1	-4
COc1ccc(CCC(=O)Nc2c(C)nc3ccc(C)cn3c2=O)cc1	-13
Cc1ccc(Cn2cc(C(=O)NNC(=O)Nc3ccc(C(C)(C)C)cc3)ccc2=O)cc1	-4
O=C(CN1CCN(C(=O)C2CCCO2)CC1)NC(=O)NC1CCCCC1 (centres undefined)	-18
CCOC(=O)c1sc(NC(=NC)c2cccs2)cc1C	-1
O=C(Cn1cnnn1)Nc1nc(-c2cccc3ccccc23)cs1	3
Cc1[nH]n(-c2nc3ccccc3[nH]2)c(=O)c1C1OC(=O)c2ccccc21 (centres undefined)	99*
CCN(Cc1cccs1)C(=O)CCn1c(=O)[nH]c(=O)c2ccccc21	8
O=c1c2ccccc2nc2c3ccccc3c(NCc3ccccn3)nn12	3
O=c1c2cc([N+](=O)[O-])ccc2nc2n1CCC2=Cc1ccccc1	1
CS(=O)(=O)Oc1ccc(CNCc2ccco2)cc1	-7
Cc1ccc(F)cc1NC(=O)CNC(=O)c1cccc(-c2ncc[nH]2)c1	-15
CCCCOCCCNC(=O)c1ccc(Cl)cc1Cl	-5
O=C1C=CC2=C3c4cc(O)c(O)cc4CC3(O)COC2=C1O (centres undefined)	97*
C=CCn1cc(CN2CCN(Cc3ccc4c(c3)OCO4)C(=O)C2)c(C)n1	-5
CN(Cc1cnc2nc(N)nc(N)c2n1)c1ccc(C(=O)N[C@@H](CCC(=O)O)C(=O)O)cc1	24
Nc1nc2[nH]cc(CCc3ccc(C(=O)N[C@H](CCC(=O)O)C(=O)O)cc3)c2c(=O)[nH]1	5
CC(=O)c1cc(-c2ccccc2)n(CC(=O)O)c1C	-18
CCS(=O)(=O)c1ncc(CN2CCCCO2)n1CCCc1ccccc1	-5
SMILES	mcGAS RapidFire
O=S(=O)(NC(C1CC1)C1CC1)c1cccc(Br)c1	3
COCc1noc(-c2cccc3c2ccn3C)n1	-19
CCC(C(=O)N(C)Cc1ccc(C(=O)OC)cc1)c1c(C)noc1C (centres undefined)	-2
Cc1ccc(N(C)S(=O)(=O)c2cc(C(=O)O)ccc2C)c(C)c1	-23
O=C1NC(=O)C2C1Sc1[nH]c(=O)sc1C2c1ccco1 (centres undefined)	89*
CN(Cc1ccc(Cl)c(Cl)c1)C(=O)CS(=O)(=O)c1ccc(O)cc1	1
CCOC(=O)CCC(=O)OC1C(OC2C(C)C(OC3CC(C)(OC)C(O)C(C)O3)C(C)C(=O)OC(CC)C(C)(O)C(O)C(C)C(=O)C(C)CC2(C)O)OC(C)CC1N(C)C (centres undefined)	99*
CCCCC(=O)Nc1ccc(N2CCOCC2)cc1	-6
COc1ccc(N=c2ccccn2C)cc1	0
NS(=O)(=O)c1cc2c(cc1Cl)NCNS2(=O)=O	-1
Cc1ccccc1CC1(CO)CCCN(C(=O)c2ccccc2N(C)C)C1 (centres undefined)	91*
COC(=O)C(C(=O)OC)C(C)(C)C(C(=O)OC)C(=O)OC	-6
O=C(Nc1ccc(F)cc1F)N1CCN(c2ccccc2Cl)CC1	-2
O=C(CCC1CCCN(C(=O)/C=C/c2nc3ccccc3s2)C1)NC1CC1 (centres undefined)	-13
COc1ccc(Cl)cc1CN1C(=O)CON=C1c1ccc(C)cc1	63*
O=C(c1cn(CC2CCCO2)nn1)N1CCN(Cc2cccc(Cl)c2)CC1 (centres undefined)	-5
Cc1ccccc1CC1(CO)CCCN(C(=O)CN2CCOc3ccccc3C2)C1 (centres undefined)	-9
COc1ncccc1NC(=O)NC1(c2ccc(Cl)cc2)CCC1	-6
COc1cc(CSc2nnc(N)s2)cc(OC)c1	0
CC(=C(C#N)C#N)c1ccc2c(c1)OCO2	-2
CCOc1ccc(C(=O)N2CCN(c3ncccn3)CC2)cc1	-1
Cc1ccc(C=Cc2sc3ccccc3[n+]2CCCS(=O)(=O)O)cc1	86*
CC(=NCCc1ccccc1)c1c(C(F)(F)F)[nH]n(-c2nc3ccccc3s2)c1=O	6
N#Cc1c(N)nc2c(c1N)C(Sc1ccccc1)c1ccc(O)cc1O2 (centres undefined)	87*
CC1C(c2ccccc2)=[N+]([O-])C(C)(c2ccc(F)cc2)N1O (centres undefined)	-9
SMILES	mcGAS RapidFire
N#Cc1cccc(S(=O)(=O)Nc2c(F)cccc2N2CCCC2)c1	-1
SCc1nc2c3ccccc3ncn2n1	95*
O=C(N=C1N=C2C=CC(Br)=CN2Cc2ccccc21)c1ccc(Br)o1	-12
CCCN1CCCC1C(=O)N1CCCN(Cc2nccn2C)CC1 (centres undefined)	94*
CCN(CC)CCN(Cc1ccccc1)C(=O)C1CCC(=O)N1 (centres undefined)	-6
Cc1ccc(C(C)NC(=O)COC(=O)CN(C)c2ncccn2)cc1C (centres undefined)	-3
COC(=O)CSC1=NS(=O)(=O)c2ccccc2N1	-3
Cc1ccc(C(=O)NNC(=O)c2c(C)oc(C)c2C)cc1	3
CC1Sc2ccccc2N(Cc2ccccc2Cl)C1=O (centres undefined)	69*
O=c1cc(Cc2ccccc2)nc2c(-c3ccccc3)c(C(F)(F)F)[nH]n12	1
CC1CCCN(C(=O)c2ccc(Br)o2)C1 (centres undefined)	54
CN1CCC(N(Cc2ccccc2)C(=O)Nc2ccc(NC(=O)C3CC3)cc2)CC1	-10
CC1Sc2ccc(-c3ccco3)cc2N(Cc2ccc(Cl)cc2)C1=O (centres undefined)	66*
CN1CCN(C2CCN(C(=O)c3ccccc3)CC2)CC1C(=O)O (centres undefined)	11
COC(CNS(=O)(=O)c1cccc(C)c1)OC	-13
Cc1nc2sc3c(c2c2nnnn12)CCC3	-4
CCOC(=O)c1[nH]nc2c1C(=O)N(CC)C2=O	62*
COc1ccc(C(=O)N2CCC(NC(=O)Cn3ccccc3=O)CC2)c(OC)c1	-23
CCN1C(=O)C(=Cc2cc(C)n(CC(F)(F)F)c2C)SC1=S	-11
O=C(NCCc1ccccc1F)N1CCCn2cncc2C1	-7
CC(Nc1ccc(Cl)cc1Cl)C(=O)O (centres undefined)	31
Cc1nn2cc(CNC(=O)CN3CCOc4ccccc4C3)nc2s1	-16
CCC(=O)NC1CCCN(CCS(=O)(=O)c2ccc(Br)cc2)C1 (centres undefined)	13
NC(=O)CC1CCN(Cc2ccc(F)c3cccnc23)CC1	-12
CCN(CC)CCCC(C)NCc1ccccc1OC (centres undefined)	-1
SMILES	mcGAS RapidFire
COc1ccccc1-n1cc(CN2CCCC(CNC(=O)c3cc(C)on3)C2)cn1 (centres undefined)	-5
COC(=O)C1CCCCN1C(=O)CCc1nnc(CCc2ccc(OC)cc2)o1 (centres undefined)	-12
CCCOC1CCCN(c2cc(CCN)nc(C)n2)C1 (centres undefined)	97*
COCCN(Cc1ccco1)C(=O)CNc1ccccc1Cl	5
O=S(=O)(c1ccc(S(=O)(=O)N2CC=C(c3ccccc3)CC2)cc1)C(F)F	-1
CC(C)c1nc(NC(=O)CS(=O)(=O)C2CCCC2)n(C)n1	-3
C=CCNCC(=O)N1CCc2sccc2C1COc1ccc(C)cc1C (centres undefined)	2
CCn1cc(C(=O)O)c(=O)c2cc3c(cc21)OCO3	-9
